Experimental data published in PubChem BioAssay (EPA / NIEHS).
More than one record can exist for a structure, and the calls need not agree. Activity calls are given as the source filed them. How the source made its calls: active means hit-call score of the fitted dose curve at least 0.9, where 1 is the maximum; inactive means score below 0.9.

read-out: Matrix Metallopeptidase 1 (MMP1), MMP1 (gene 4312); test: BSK_BE3C_MMP1: BioMAP Diversity Plus: BE3C Assay for Matrix Metallopeptidase 1 (MMP1) Biomarker Activity (AID 2283024); conditions: primary human bronchial epithelial cells; actives raise or lower the signal
Description: BSK_BE3C is a cell-based, multiplexed-readout assay that uses bronchial epithelial cell, a human lung primary cell, with measurements taken at 24 hours after chemical dosing in a 96-well plate.BSK_BE3C_MMP1 is an assay component measured in the BSK_BE3C assay. It measures MMP-1 antibody related to regulation of gene expression using ELISA technology.Data from the assay component BSK_BE3C_MMP1 was analyzed into 1 assay endpoint. This assay endpoint, BSK_BE3C_MMP1, was analyzed with bidirectional fitting relative to DMSO as the negative control and baseline of activity. Using a type of binding reporter, gain or loss-of-signal activity can be used to understand changes in the signaling as they relate to the gene MMP1. Furthermore, this assay endpoint can be referred to as a primary readout, because this assay has produced multiple assay endpoints where this one serves a signaling function. To generalize the intended target to other relatable targets, this assay endpoint is annotated to the protease intended target family, where the subfamily is matrix metalloproteinase.
The levels of cell surface (or secreted, indicated by the prefix "s") biomarker endpoints were measured by ELISA. Overt cytotoxicity to cells in confluent adherent cultures (all systems other than the BT system) was assessed by measuring total protein levels using sulforhodamine B (SRB) staining in parallel cultures at the time of biomarker measurements, indicated as SRB endpoints. For proliferation assays for adherent cell types, individual cell types are cultured at sub-confluence and relative cell numbers quantified by SRB staining at time points optimized for each system (48 h: 3C and CASM3C systems; 72 h: BT and HDF3CGF systems; 96 h: SAg system). SRB was performed by staining cells with 0.1% SRB after fixation with 10% TCA and reading wells at 560 nm.Viability and proliferation of PBMC (T cells) was quantified by Alamar Blue reduction for the SAg and BT systems. For PBMC viability (referred to as PBMC Cytotoxicity within the assay endpoint names), cells were plated (75,000/well in a 96-well plate) and then chemical samples added for 1 h before addition of activators, SEB and TSST-1 (20 ng/mL final concentration each). Cells were incubated for 90 h. Then, Alamar Blue (20 uL/well) (Invitrogen, Cat DAL1100) was added for 6 h, and the plates were read with a fluorescence microplate reader at 546/580 nm (excitation/emission). For PBMC proliferation, cells were plated and activated as above but incubated for only 16 h prior to addition of Alamar Blue. Plates were read after 6 h.

SMILES	outcome	AC50
O=[N+]([O-])/N=C1\NCCN1Cc1ccc(Cl)nc1	inactive	–
CCCN(CCC)c1c([N+](=O)[O-])cc(C(F)(F)F)cc1[N+](=O)[O-]	inactive	–
CC(C)N(C(=O)COc1nnc(C(F)(F)F)s1)c1ccc(F)cc1	inactive	–
CN1CSC(=S)N(C)C1	inactive	–
CCC(C)Nc1c([N+](=O)[O-])cc(C(C)(C)C)cc1[N+](=O)[O-] (stereo not given)	–	11.1 µM (active)
O=[N+]([O-])c1c(Cl)c(Cl)c(Cl)c(Cl)c1Cl	inactive	–
Cc1cc(C)nc(NC(=O)NS(=O)(=O)c2ccccc2C(=O)OC2COC2)n1	inactive	–
Clc1ccccc1-c1nnc(-c2ccccc2Cl)nn1	inactive	–
CCOC1Oc2ccc(OS(C)(=O)=O)cc2C1(C)C (stereo not given)	inactive	–
CCS(=O)(=O)c1cccnc1S(=O)(=O)NC(=O)Nc1nc(OC)cc(OC)n1	inactive	–
ClC1C(Cl)C(Cl)C(Cl)C(Cl)C1Cl (stereo not given)	inactive	–
CC1(c2ccc(Oc3ccccc3)cc2)OC(=O)N(Nc2ccccc2)C1=O (stereo not given)	inactive	–
O=S1OCC2C(CO1)C1(Cl)C(Cl)=C(Cl)C2(Cl)C1(Cl)Cl (stereo not given)	–	36.6 µM (active)
CC[C@H](C)[C@H]1O[C@]2(C=C[C@@H]1C)C[C@@H]1C[C@@H](C/C=C(\C)[C@@H](O[C@H]3C[C@H](OC)[C@@H](O[C@H]4C[C@H](OC)[C@@H](O)[C@H](C)O4)[C@H](C)O3)[C@@H](C)/C=C/C=C3\CO[C@@H]4[C@H](O)C(C)=C[C@@H](C(=O)O1)[C@]34O)O2 (tested in a mixture with another compound)	–	11.1 µM (active)
CC(C)(C)C(O)/C(=C\c1ccc(Cl)cc1Cl)n1cncn1 (stereo not given)	–	33.6 µM (active)
C#CCN1C(=O)COc2cc(F)c(N3C(=O)C4=C(CCCC4)C3=O)cc21	inactive	–
O=C(O)COc1ccc(Cl)cc1Cl	inactive	–
O=C(Nc1ccccc1)Nc1cnns1	inactive	–
COP(=S)(OC)Oc1ccc([N+](=O)[O-])cc1	inactive	–
CCOCN(C(=O)CCl)c1c(C)cccc1CC	inactive	–

SMILES	outcome	AC50
O=S(=O)(O)C(F)(F)C(F)(F)C(F)(F)C(F)(F)C(F)(F)C(F)(F)C(F)(F)C(F)(F)F	inactive	–
CC(C)(C)C(O)C(Oc1ccc(Cl)cc1)n1cncn1 (stereo not given)	inactive	–
[2H]C1([2H])[n+]2ccccc2-c2cccc[n+]2C1([2H])[2H]	–	2.08 µM (active)
CCC(C)(NC(=O)c1cc(Cl)c(C)c(Cl)c1)C(=O)CCl (stereo not given)	–	27 µM (active)
COC(=O)c1ccccc1S(=O)(=O)NC(=O)Nc1nc(C)nc(OC)n1	inactive	–
COc1nn(CSP(=S)(OC)OC)c(=O)s1	inactive	–
COC(=O)c1ccccc1CS(=O)(=O)NC(=O)Nc1nc(OC)cc(OC)n1	inactive	–
O=C1c2ccccc2C(=O)N1SC(Cl)(Cl)Cl	–	34.9 µM (active)
O=C(O)C(F)(F)C(F)(F)C(F)(F)C(F)(F)C(F)(F)C(F)(F)C(F)(F)F	inactive	25.8 µM (active) [middle of 5 runs]
CCN(CC)C(=O)SCc1ccc(Cl)cc1	inactive	–
O=C(O)CCCOc1ccc(Cl)cc1Cl	inactive	–
C[C@H]1[C@H](c2ccc(Cl)cc2)SC(=O)N1C(=O)NC1CCCCC1	–	12.8 µM (active)
CC(C)OC(=O)Nc1cccc(Cl)c1	inactive	–
CCCN(CCOc1c(Cl)cc(Cl)cc1Cl)C(=O)n1ccnc1	inactive	–
COc1cc(OC)nc(NC(=O)NS(=O)(=O)c2cc(NC=O)ccc2C(=O)N(C)C)n1	inactive	–
COP(=O)(OC)OC=C(Cl)Cl	inactive	–
CCc1ccc(C(=O)NN(C(=O)c2cc(C)cc(C)c2)C(C)(C)C)cc1	inactive	–
Cc1[nH]c(=O)n(C(C)(C)C)c(=O)c1Cl	inactive	–
COC(=O)c1ccccc1S(=O)(=O)NC(=O)N(C)c1nc(C)nc(OC)n1	inactive	–
